Eight compounds from PubChem BioAssay (NCI) can be followed below.

Compounds without any hit were thinned out: in the full panel of roughly 83,000, 20% have a hit.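 Plates (96-well) were seeded with cells, treated with compound at one concentration, and incubated for 48 hours before percent growth was determined.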 A number with no mark means an inactive call. The source made the active and inactive calls. Rule for the calls: active = growth percent below 10; inactive = the rest.

Test systems include HT29 colon; SNB-75 CNS; SNB-19 CNS; U251 CNS; SK-MEL-5 melanoma; UACC-62 melanoma; LOX IMVI melanoma; SK-MEL-28 melanoma; SK-MEL-2 melanoma; EKVX NSCLC; SN12C renal; UO-31 renal; TK-10 renal; ACHN renal; CAKI-1 renal; A498 renal; MOLT-4 leukemia; SR leukemia; CCRF-CEM leukemia.
Holding throughout (assay): NCI-60 one-dose screen, 48 h (100 = growth as untreated, 0 = no growth, -100 = all killed)
Common to all, as to settings: 10 µM unless noted

For the compound `O=C(/C=C/c1cc2ccccc2[nH]c1=O)c1ccc(Cl)cc1`, the growth with HT29 colon is 6.1% (active); with SNB-75 CNS it was 16.8%; in the test with SNB-19 CNS, 47.6%; in the test on U251 CNS, 24.8%; in the test on SK-MEL-5 melanoma, 56.2%; in the test with UACC-62 melanoma, 31.4%. Further, the growth in the test with LOX IMVI melanoma was -69.2% (active); in the test on SK-MEL-28 melanoma, 80.1%; in the test with SK-MEL-2 melanoma, 18.8%; in the test with EKVX NSCLC it was 63.7%; in the test with SN12C renal it was 47.4%; in the test with UO-31 renal it was 29.8%. Besides, the growth with TK-10 renal is 48.5%; with ACHN renal it was 51.6%; in the test with CAKI-1 renal, 42.1%; in the test with A498 renal, 13.7%; with MOLT-4 leukemia, 2.61% (active).
As to `CC1=C(C(=O)Nc2ccccc2)C(c2ccc3c(c2)OCCO3)NC(=O)N1` (stereo not drawn), the growth with HT29 colon is 108%; in the test on SNB-75 CNS it was 102%; in the test on SNB-19 CNS, 99.6%; in the test with U251 CNS, 105%; in the test on SK-MEL-5 melanoma it was 101%; in the test on UACC-62 melanoma, 101%. Besides, the growth is 94.7% in the test on LOX IMVI melanoma; 111% in the test with SK-MEL-28 melanoma; 125% in the test with SK-MEL-2 melanoma; 112% in the test with EKVX NSCLC; 100% in the test with SN12C renal; 87% in the test with UO-31 renal. Also, the growth in the test with TK-10 renal is 133%; in the test on ACHN renal, 104%; in the test with CAKI-1 renal, 95.6%; with A498 renal, 101%; with MOLT-4 leukemia, 101%; in the test on SR leukemia it was 92.9%.
Turning to `O=C(Nc1ncc([N+](=O)[O-])s1)c1cccc([N+](=O)[O-])c1`, the growth with HT29 colon is 51.4%; in the test on SNB-75 CNS, 30.3%; in the test on SNB-19 CNS, 32.8%; with U251 CNS, 52%; in the test with SK-MEL-5 melanoma it was -14.2% (active); in the test with UACC-62 melanoma, 9.35% (active). For the same compound, the growth with LOX IMVI melanoma is 52.1%; in the test on SK-MEL-28 melanoma, 56.8%; in the test with SK-MEL-2 melanoma, 16.9%; in the test on EKVX NSCLC, 37.9%; with SN12C renal it was 51.1%; with UO-31 renal, 63.4%. Also, the growth is 23.4% in the test on TK-10 renal; 59% in the test on ACHN renal; 40.4% in the test on CAKI-1 renal; 5.48% (active) in the test with A498 renal; 27.8% with MOLT-4 leukemia; 39.3% in the test on SR leukemia.
Regarding `COc1ccc(C(=O)COc2cccc(/C=C3\Oc4ccc5ccccc5c4C3=O)c2)cc1`, the growth in the test with HT29 colon is 46.2%; in the test with SNB-75 CNS, 44.8%; with SNB-19 CNS, 105%; in the test with U251 CNS, 84%; with SK-MEL-5 melanoma, 78.6%; in the test with UACC-62 melanoma, 76.4%. The growth in the test with LOX IMVI melanoma was -80.4% (active); with SK-MEL-28 melanoma it was 116%; in the test with SK-MEL-2 melanoma it was 59.1%; in the test on EKVX NSCLC it was 89.6%; in the test with SN12C renal, 75%; in the test with UO-31 renal it was -54.4% (active). Also, the growth in the test with TK-10 renal was 90.1%; in the test on ACHN renal, 97.5%; with CAKI-1 renal, 27.6%; with A498 renal it was 139%; in the test on MOLT-4 leukemia it was 18.9%; in the test on SR leukemia, 15.9%.
In the case of `O=C(CSc1nnc(Nc2ccccc2)s1)NCCc1ccc(F)cc1`, the growth in the test with HT29 colon is 105%; in the test on SNB-75 CNS, 119%; in the test with SNB-19 CNS it was 100%; in the test on U251 CNS, 105%; in the test on SK-MEL-5 melanoma, 97.2%; in the test on UACC-62 melanoma, 90%. Besides, the growth was 99.8% in the test with LOX IMVI melanoma; 134% with SK-MEL-28 melanoma; 66.2% in the test with SK-MEL-2 melanoma; 91.7% with EKVX NSCLC; 103% with SN12C renal; 48.4% with UO-31 renal. Also, the growth was 128% in the test with TK-10 renal; 107% in the test on ACHN renal; 106% with CAKI-1 renal; 93.1% in the test on A498 renal; 103% in the test with MOLT-4 leukemia; 164% in the test on SR leukemia.
Regarding `CCC(C)CC(C)C(=O)c1c(O)ccn(OC)c1=O` (stereo not drawn), the growth was 124% with HT29 colon; 88% in the test with SNB-75 CNS; 78% in the test on SNB-19 CNS; 60.6% in the test with U251 CNS; 84% in the test on SK-MEL-5 melanoma; 92.3% in the test on UACC-62 melanoma. Moreover, the growth in the test on LOX IMVI melanoma is 32.4%; with SK-MEL-28 melanoma, 77.6%; in the test with SK-MEL-2 melanoma, 102%; in the test on SN12C renal it was 69.7%; in the test on UO-31 renal, 58.3%; with TK-10 renal, 98.7%. In addition, the growth with ACHN renal was 46.1%; in the test on CAKI-1 renal it was 92.9%; with A498 renal, 98.7%; with CCRF-CEM leukemia, 39.8%; in the test with MOLT-4 leukemia it was 68.1%; in the test with SR leukemia, 47.1%.
As to `Oc1ccc(-c2nn(-c3ccccc3)cc2-c2nc3ccccc3s2)cc1`, the growth is 112% with HT29 colon; 101% with SNB-75 CNS; 93.9% in the test with SNB-19 CNS; 94% in the test on U251 CNS; 92.3% in the test on SK-MEL-5 melanoma; 88.1% in the test with UACC-62 melanoma. Further, the growth was 78.4% in the test with LOX IMVI melanoma; 117% in the test with SK-MEL-28 melanoma; 135% in the test on SK-MEL-2 melanoma; 79.5% in the test on EKVX NSCLC; 85.3% in the test on SN12C renal; 55.4% with UO-31 renal. Further, the growth with TK-10 renal is 142%; with ACHN renal it was 91.1%; with CAKI-1 renal, 82%; in the test on A498 renal, 81.7%; in the test on MOLT-4 leukemia, 87.8%; in the test with SR leukemia, 75.4%.
Consider `CN(C)CCCN1c2nc3ccccc3cc2Sc2cc3ccccc3nc21`, for which the growth was -88.6% (active) in the test with HT29 colon; 9.61% (active) in the test with SNB-75 CNS; -56.1% (active) with SNB-19 CNS; -84% (active) in the test on U251 CNS; -75.9% (active) in the test on SK-MEL-5 melanoma; -91.3% (active) with UACC-62 melanoma. The growth with LOX IMVI melanoma is -100% (active); in the test with SK-MEL-28 melanoma, -92.9% (active); in the test on SK-MEL-2 melanoma, 13%; in the test with EKVX NSCLC, -50.9% (active); with SN12C renal it was -22.4% (active); in the test on UO-31 renal, -22.7% (active). In addition, the growth in the test with TK-10 renal is -78.2% (active); in the test with ACHN renal, -100% (active); in the test with CAKI-1 renal it was -17.2% (active); in the test on A498 renal, -5.96% (active); with MOLT-4 leukemia, -57.9% (active); with SR leukemia, -38.2% (active).
